59 molecules from PubChem BioAssay AID720596 (The Scripps Research Institute Molecular Screening Center, 2013) can be followed below.

In all, about 370,000 compounds went through this assay and about 1,600 (0.43%) were called active. Cut-off read from the data, not from the text of the source: active = inhibition above about 24%; inactive = the rest. The list comes from a sample in which actives are over-represented; it also holds similar structures and randomly drawn compounds.

By inhibition is commonly meant the relative decrease from the control value, in per cent.

This assay concerns the target Major prion protein (Homo sapiens) (UniProt P04156). The experiment in a line: reduces human prion protein on the cell surface, primary screen, cell-based, TR-FRET (AID 720596). Note: 0% = median of the test wells and 100% = reference compound wells. The conditions noted are these: cell surface PrPC, TR-FRET read-out; at 13.8 µM; stronger effect = higher value.
On to `CCN(CC(=O)NCc1cccs1)C(=O)/C=C/c1ccc(C)cc1`, for which the inhibition was -4.17% (inactive).
As for `CN1/C(=C\C(=O)c2oc3ccccc3c2N)C(C)(C)c2ccccc21`, the figure is 51.8% (active).
As for `O=C(Nc1ccc(N2CCN(C(=O)c3ccccc3)CC2)c(Cl)c1)c1ncn[nH]1`, the figure is 11.2% (inactive).
As for `CC(C)c1ccc(NC(=O)[C@@H](NC(=O)N2CC(=O)Nc3ccccc32)C(C)C)cc1`, the figure is 3.7% (inactive); as for `CCCCC(CC)CNCc1cccn1CCN1CCOCC1` (centres undefined), -0.03% (inactive); as for `CCSc1nc(C)c(CCOc2cccc(C)c2)c(=O)[nH]1`, 4.37% (inactive).
For the molecule `O=C(Nc1ccc(Cl)cc1)c1cc2nc(C3CC3)cc(C(F)(F)F)n2n1`, the inhibition is -1.38% (inactive).
As for `O=C(OCCN1C(=O)c2ccccc2C1=O)Oc1ccccc1`, the figure is -3.25% (inactive).
As to `Cc1ccc(S(=O)(=O)N2CCOCC2)cc1NC(=O)c1ccncc1`, the inhibition was 7.08% (inactive).
In the case of `CN(O)C(=S)c1ccccc1` it was 36.8% (active).
In the case of `Cc1sc2ncnc(SCC(=O)NC3CCS(=O)(=O)C3)c2c1C` (centres undefined) it was 9.26% (inactive); in that of `O=S(=O)(c1ccc(SCc2ccccc2)nc1)N1CCCCCC1`, -0.79% (inactive).
For the molecule `CO[C@H]([C@H](C)/C=C/N(C)C=O)[C@@H](C)C(=O)CC[C@H](C)[C@H](O)[C@H](C)[C@H]1OC(=O)/C=C/C(C)=C/[C@H](O)[C@H](OC)C[C@@H]2C=CC[C@@H](C[C@H](OC)[C@@]3(CO3)[C@@H](OC)C[C@@H](OC)[C@@H]1C)O2`, the inhibition is 38% (active).
As for `CN(C)C(=O)c1nc2ccc(Cl)cn2c1CNCc1cccc(OC(F)(F)F)c1`, the figure is -9.54% (inactive).
In the case of `COc1ccc(NC(=O)CN(C)C(=O)CNC(=O)C2CCCCC2)cc1` it was 7.94% (inactive); in that of `O=C(OCC(=O)N1CCCCC1)c1ccc(OC(F)(F)F)cc1`, 8.76% (inactive); in that of `CCCCn1c(SCc2ncc(-c3ccccc3)o2)nc2cc(S(N)(=O)=O)ccc21`, 2.37% (inactive).
As for `Nc1[nH]c(C(=O)c2ccc(Br)cc2)c(-c2ccc3c(c2)OCO3)c1C(=O)NCCc1c[nH]c2ccccc12`, the figure is -5.16% (inactive); as for `CCOC(=O)N1CCN(C(=O)c2ccccc2N(Cc2ccccc2)S(=O)(=O)c2ccc(OC)cc2)CC1`, 9.59% (inactive).
Turning to `COc1ccc(CCNC(=O)COc2ccc3c(c2)OCO3)cc1`, the inhibition was -3.21% (inactive).
In the case of `O=S(=O)(c1ccccc1)N(Cc1cccc(F)c1)c1ccccc1` it was 7.38% (inactive).
For the molecule `O=C(COC(=O)CNS(=O)(=O)c1ccc(F)c(F)c1F)NC1CCCC1`, the inhibition is -0.54% (inactive).
Take `Fc1ccc2[nH]c3c(N4CCSCC4)ncnc3c2c1`: the inhibition was 40.8% (active).
In the case of `COC(=O)C(c1ccccc1)N1CCCCCC1` (centres undefined) it was -4.88% (inactive); in that of `COc1ccc(C(=O)N2CCCCC2c2cc(C(=O)Nc3ccccc3)no2)cc1` (centres undefined), 6.89% (inactive).
In the case of `Cc1nc(/N=C(\N)NC(=O)NC2CCCCC2)nc2ccccc12`, the inhibition was 27.6% (active).
For the molecule `COCC1CCN(C(=O)C2CCC(=O)N(Cc3cccc(C(F)(F)F)c3)C2)CC1` (centres undefined), the inhibition was 9.85% (inactive).
As for `COc1ccc(CC(=O)NC(C)c2ccc(Cl)c(Cl)c2)cc1S(=O)(=O)N1CCOCC1` (centres undefined), the figure is 4.45% (inactive).
As for `O=C(Nc1ccc(C2CC2(Cl)Cl)cc1)c1cccc([N+](=O)[O-])c1` (centres undefined), the figure is 25.6% (active); as for `CC1=CC2=NC(=O)CC(C)(C(=O)N(CC(=O)NC(C)(C)C)Cc3ccccc3)N2C=C1` (centres undefined), -11.9% (inactive).
As for `CCOC(=O)C1CCN(C(=O)COc2cc(C)c(Br)c(C)c2)CC1`, the figure is 0.57% (inactive); as for `CCc1nnc(NC(=O)CSc2nnc(COc3ccc(C#N)cc3)n2-c2ccccc2)s1`, 0.08% (inactive); as for `CC(=O)N1c2ccc(S(=O)(=O)N3CCC(C(=O)NC4CCCCC4C)CC3)cc2CC1C` (centres undefined), 6.59% (inactive).
With `Cc1ccc(Cc2cncc(O)c2)cc1S(=O)(=O)O`, the inhibition was -7.2% (inactive).
As for `COc1cc(-n2c(=S)[nH]c3ccc(C)cc3c2=O)c(Cl)cc1Cl`, the figure is 41% (active); as for `COC(=O)c1ccc2nc(-c3cccc(Br)c3)c(Cc3ccc(OC)cc3C)n2c1`, -3.29% (inactive).
As for `Cc1cc2ccccc2n1CCNC(=O)COc1ccc2ccccc2c1`, the inhibition is 45.2% (active).
As for `Cc1cc(C(C)(C)C)cc(S(=O)(=O)Nc2ccc(C(=O)O)cc2)c1C`, the figure is 0.8% (inactive); as for `COc1ccc(Cn2cccc(NC(=O)Nc3ccc(C#N)cc3)c2=O)cc1`, 4.26% (inactive); as for `CC(C)(C)NC(=O)COc1ccc(CNc2ccc3[nH]c(=O)[nH]c3c2)cc1`, -1.03% (inactive).
Consider `Cc1sc2c(c1C)c(=O)n(-c1ccccc1)c1nncn21`, for which the inhibition is -3.5% (inactive).
Take `Fc1ccc(COc2ccc(-c3nnco3)cc2)cc1`: the inhibition is 1.45% (inactive).
In the case of `CCc1ccc(OCC(=O)N(Cc2ccccc2)C2CCS(=O)(=O)C2)cc1` (centres undefined) it was 7.58% (inactive); in that of `O=C(/C=C/c1cnc2ccccc2n1)NC1CCCCCC1`, -28.9% (inactive).
With `CC(=O)c1ccc(NC(=O)c2sc3nc4n(c(=O)c3c2C)CCCCC4)cc1`, the inhibition is 7.05% (inactive).
As to `Cc1ccc(SC(CC(=O)c2ccc(C(C)(C)C)cc2)C(=O)O)cc1` (centres undefined), the inhibition was -2% (inactive).
As for `COc1ccc(NC(=O)COC(=O)CNC(=O)C2CCCCC2)cc1`, the figure is 31.5% (active); as for `CC(C)(C)NC(=O)NC(=O)COC(=O)C1(C)CC1(Cl)Cl` (centres undefined), -0.21% (inactive).
In the case of `COc1ccc(/C=C/CN2CCCC(C(=O)c3cc(F)ccc3F)C2)cc1` (centres undefined), the inhibition is 3.26% (inactive).
As for `O=C(COc1ccc2ccc(=O)oc2c1)NCC(O)c1ccccc1` (centres undefined), the figure is -8.2% (inactive); as for `O=C(O)CCc1nc2cc(Cl)ccc2n(Cc2ccccc2)c1=O`, -3.72% (inactive); as for `CCOc1ccc(NC(=O)C2CC(=O)N=C(N)S2)cc1` (centres undefined), 3.27% (inactive).
As for `CC(=O)N1c2ccc(S(=O)(=O)N3CCCC(C(=O)NCc4ccc(Cl)cc4)C3)cc2CC1C` (centres undefined), the figure is 10.5% (inactive); as for `CC(=O)Nc1cccc(OCC(=O)/C=C2\N(C)c3ccccc3C2(C)C)c1`, 29.7% (active); as for `CCc1c(C)nc2cc(-c3cccs3)[nH]n2c1=O`, 37.9% (active).
In the case of `CC(C)(C)c1ccc(C(=O)Nc2cc(Cl)c(Br)cc2C(=O)O)cc1` it was 21% (inactive); in that of `c1ccc(-n2ncc(-c3nn[nH]n3)n2)cc1`, 1.91% (inactive); in that of `Cc1[nH]c(C)c(S(=O)(=O)N2CCC(C)CC2)c1C(=O)N1CCCC1`, -7.7% (inactive).
Consider `Cn1c(=S)sc2ccc3ccccc3c21`, for which the inhibition was 51.9% (active).
